Laboratory results from PubChem BioAssay AID501 (PCMD, 2006).
Out of some 62,000 compounds screened, about 35 (0.06%) were called active. No stated cut-off is given here; in the data, active means inhibition above about 32% (passing the limit was not always enough); inconclusive means no clear call, values can overlap the other calls. The full list was thinned out, with actives kept by preference.

Molecular target: Cathepsin S (Homo sapiens) (UniProt P25774)
Assay: blockers of CTSS protease activity – biochemical, compound mixtures (AID 501);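 further: 0% = enzyme without compound and 100% = blank without enzyme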
Conditions: recombinant cathepsin S, AMC dipeptide fluorescence, pooled mixtures; active compounds read high;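 tested at 5 µM per compound within 10-compound mixtures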

Cathepsin S (Homo sapiens), sequence (P25774 115-331 limits assumed): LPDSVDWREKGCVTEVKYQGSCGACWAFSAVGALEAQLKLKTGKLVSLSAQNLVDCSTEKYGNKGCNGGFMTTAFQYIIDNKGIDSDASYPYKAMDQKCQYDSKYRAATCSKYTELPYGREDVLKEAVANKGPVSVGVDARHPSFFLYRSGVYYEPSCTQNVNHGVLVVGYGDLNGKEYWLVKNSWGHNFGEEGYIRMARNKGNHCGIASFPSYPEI

inhibition, inactive:
Cn1c(=O)c(C(=O)Nc2ncccn2)c(O)c2ccccc21 -4.57%, Cc1cc(N2CCCC2=O)cc(C)c1S(N)(=O)=O 14%, CCNS(=O)(=O)c1ccc(NC(=O)Nc2cccc(C(F)(F)F)c2)cc1 -6.53%, CCOC(=O)C1=C(CNC2CCCCC2)NC(=O)NC1c1cc(C)ccc1C (centres undefined) -0.495%, CCOc1ccc(NC(=O)Nc2ccc(N(C)C(C)=O)cc2)cc1 -16.6%, CCOC(=O)C(C)Oc1cccc2c(=O)n(CC(=O)N3CCc4ccccc43)ccc12 (centres undefined) -6.21%, CC1CCCC(NC(=O)CN2CCN(Cc3ccc(Cl)cc3)C2=O)C1C (centres undefined) -3.54%, CCOC(=O)CNC(=O)CSc1nnc(COc2ccc(Cl)cc2)n1CC 17%, C=CCn1c(SCc2cc(C(=O)OC)c(C)o2)nnc1-c1ccncc1 -3.76%, Cc1ccc(C(=O)NCC2CCCO2)o1 (centres undefined) 0.56%, CCN(CCCCOC(=O)c1ccc(OC)c(OC)c1)C(C)Cc1ccc(OC)cc1 (centres undefined) 14.3%, Cn1c(=NC(=O)CSCC(=O)N2CCCCC2)sc2ccccc21 6.42%, NC(=O)Cn1c(=O)oc2ccccc21 0.705%, CCOC(=O)N1CCC(NC(=O)CCc2cn(C)c3ccccc23)CC1 -4.61%, CC(C)(CSc1nncn1/N=C/c1ccco1)NS(=O)(=O)c1ccc(Cl)cc1 6.83%, Cn1c(=O)[nH]c(=O)c2c1nc(CN(Cc1ccccc1)Cc1ccccc1)n2CCN1CCOCC1 2.01%, CCOC(=O)C1(c2ccccc2)NC(c2ccc(N(C)C)cc2)C2C(=O)N(C)C(=O)C21 (centres undefined) 12.2%, Cc1cc(C)nc(SCc2ccccc2C#N)n1 -2.31%, COc1ccccc1C(=O)N1CCN=C1SCc1cccnc1 3.41%, O=C(Cn1nnc(-c2ccccc2)n1)NCc1ccccc1 3.11%, Cc1cccc(N2CCN(C(=O)c3cc4c(=O)[nH]c5ccccc5c4n3C)CC2)c1C 16.8%, CCOC(=O)CCCNC(=O)CN1C(=O)NC(CCc2ccccc2)C1=O (centres undefined) -3.72%, O=S(=O)(NCCNS(=O)(=O)c1ccccc1)c1ccccc1 -7.43%, Cc1cc(Cl)ccc1N1C(=O)CC(SCCC(=O)O)C1=O (centres undefined) 1.91%, COC(=O)CN(c1nc(C)c(Cl)c(OC)n1)S(=O)(=O)c1ccc(C)cc1 3.91%, CC(NC(=O)CN1CCN(Cc2ccc(Cl)cc2)C1=O)c1ccc2c(c1)OCCO2 (centres undefined) 55.3%, Cc1cc(C(F)(F)F)nn1-c1nc(-c2ccco2)cc(C(F)(F)F)n1 7.66%, CC1(C)SC2c3ccccc3C(=O)N2[C@@H]1C(=O)NCc1ccco1 (some centres undefined) -3.88%, O=C(CCCn1c(=O)[nH]c2cc(Cl)ccc2c1=O)NCCN1CCN(c2ccccc2)CC1 13.6%, Fc1ccc2[nH]c3c(N4CCN(Cc5ccc6c(c5)OCO6)CC4)ncnc3c2c1 -6.06%, Cc1ccsc1CNn1cnnc1SCc1ccccc1F -4.25%, COc1ccc(-c2ccc(-c3noc(-c4ccncc4)n3)c(OC)n2)cc1 6.8%, O=C(COc1ncnc2ccccc12)NC(=O)NCc1ccccc1 -8.35%, CCOC(=O)C1CCCN(C(=O)Cn2ncc3c(=O)oc4ccc(C)cc4c32)C1 (centres undefined) 7.33%, CCOc1ccc2[nH]c(=O)c(CN(Cc3nnnn3Cc3ccccc3)CC3CCCO3)cc2c1 (centres undefined) 6.16%, CC(C)COC(=O)C1C2C=CC3(CN(C(C)c4ccc(Br)cc4)C(=O)C13)O2 (centres undefined) 14.7%, O=C(NCc1ccco1)c1ccc(CS(=O)(=O)Cc2ccc(F)cc2)o1 -5.21%, O=C1c2ccccc2C(=O)N1c1ccccc1S(=O)C(F)(F)F (centres undefined) 16.1%, CCOc1ccc(CC(=O)Nc2ccc(S(=O)(=O)Nc3cc(C)on3)cc2)cc1OCC -4.34%, Cc1cc(=O)[nH]c(SCC(=O)N2c3ccccc3CC2C)n1 (centres undefined) 33.4%, Cc1ccc(-c2nc(CS(=O)CC(=O)N3CCN(c4ncccn4)CC3)c(C)o2)cc1 (centres undefined) 7.31%, CC1=C(C(=O)OCc2ccccc2)C(c2ccco2)n2ncnc2N1 (centres undefined) 6.81%, CCc1c(C)nc(N)n2c(SCC(=O)N3CCN(c4ccccc4)CC3)nnc12 -12.8%, Cc1nc(N2CCCC2C(=O)O)c2oc3ccccc3c2n1 (centres undefined) 8.31%, Cc1cc(=O)n2nc(N3CCCC(C(=O)NCCC4=CCCCC4)C3)sc2n1 (centres undefined) 19.8%, Cc1ccc(NC(=O)CS(=O)CC(=O)N(c2ccccc2)C(C)C(=O)NC2CCCC2)cc1 (centres undefined) -27.8%, c1ccc2c(c1)OCC(CNc1ncnc3nc[nH]c13)O2 (centres undefined) -0.615%, CC1CC(c2ccccc2)n2nc(NC(=O)c3cccs3)nc2N1 (centres undefined) 7.8%, Cc1ccc2c(c1)N(C(=O)CCC(=O)N1CCc3ccccc3C1)CCO2 -12.7%, CSc1sc(C)cc1C1C(C#N)=C(N)N(c2cccnc2)C2=C1C(=O)CCC2 (centres undefined) 1.56%, CCc1cc(=O)oc2cc(C)cc(OC(C)C(=O)O)c12 (centres undefined) -5.16%, O=C(O)C1C2C=CC(C2)C1C(=O)N1CCN(CCO)CC1 (centres undefined) 3.18%, CCOC(=O)CSc1nnc(CNc2nc(-c3ccccc3)cs2)n1C -5.74%, Cc1nn(-c2ccccc2)c2sc(C(=O)N(Cc3ccco3)C(C)C(=O)NC(C)(C)C)cc12 (centres undefined) 13.8%
